Molecules are shown by their SMILES. This is part of a sample that, as a whole, favours compounds with a hit. Of some 83,000 tested, about 20% had one in any assay.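 Growth was measured after 48 h exposure to one concentration of compound in 96-well plates. Values under 10 count as active.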 Active and inactive are the calls of the source.

The assay deals with PC-3 prostate. Put plainly: NCI-60 one-dose screen, 48 h (100 = growth as untreated, 0 = no growth, -100 = all killed). The note with it: 10 µM unless noted.
In the case of `CC(C)(C)OC(=O)Nc1ccc2c(c1)C(NC(=O)Nc1cccc(C#N)c1)CC(C)(C)O2` (stereo not drawn), the growth was 30.5% (inactive). In the case of `O=C(NCCc1ccc(O)c(O)c1)C12CC3CC(CC(C3)C1)C2`, the growth is 73.5% (inactive). As to `CC1=NOC(=O)/C1=C\c1ccc(O)cc1`, the growth is 101% (inactive).

For `O=C1/C(=C\c2cccnc2)SC(=S)N1CCc1ccc(O)cc1`, the growth is 42.2% (inactive). Turning to `Cn1cc(-c2csc(-c3cccc(F)c3)n2)c2cccnc21`, the growth is -42% [100 µM] (active). With `C=CCn1c(C)nc2cc(Nc3nc(Cl)nc4ccccc34)ccc21`, the growth was 82% (inactive). For the molecule `O=C(NC(Cc1nnc2n(Cc3ccccc3)c(=O)c3c4c(sc3n12)CCCC4)c1ccc(Cl)cc1)c1ccccc1` (stereo not drawn), the growth is 97.8% (inactive). As for `N#Cc1c(-c2cccc(Cl)c2)cc(-c2cccc(Cl)c2)[nH]c1=O`, the figure is 68.7% (inactive); as for `Clc1cccc(Cl)c1/C=C/c1cc(/C=C/c2c(Cl)cccc2Cl)[nH]n1`, 30.8% (inactive). As for `O=C1c2cccc(NCCN=Cc3cc([N+](=O)[O-])ccc3O)c2C(=O)c2c(NCCN=Cc3cc([N+](=O)[O-])ccc3O)cccc21`, the growth was 50% (inactive).

Turning to `COC(=O)[C@H](CSC)N(C)C(=O)[C@@H]1CSSC[C@@H](NC(=O)c2nc3ccccc3cc2O)C(=O)NCC(=O)N1C`, the growth was 72.7% (inactive). On to `O=C1N=c2cc3c(cc2=C/C1=C/c1sc(=S)n(CCc2ccc(O)cc2)c1O)OCCO3`, for which the growth is 41.4% (inactive). As for `O=C1CC(N2C(=O)/C(=C/C(Cl)=C\c3ccc([N+](=O)[O-])cc3)SC2=S)C(=O)N1c1ccc(O)cc1` (stereo not drawn), the growth is 5.02% (active).
